Results filed as inconclusive are left out. Entries that show only a call come without a potency. A number with no mark means an inactive call. Activity calls are given as the source filed them. The call rests on the fitted dose curve; in most records, active means well fitted cell-killing curve with a large enough effect in the repeat runs; inconclusive means weak or mixed curves, or effect the other way; inactive means flat fitted curve, though single readings scatter.

The values that follow come from PubChem BioAssay (Tox21).

A short description of test [1]: cAMP Responsive Elements (CRE) small molecule antagonists, cell-based qHTS assay: qHTS cell viability counter screen (AID 2060913). Further: nearly all actives have a fitted effect of over 40% in size. Particulars: CRE-bla HEK293T viability, CellTiter-Glo luminescence, 5 h; series mostly up to 92.4 µM. Put shortly: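 Cytotoxicity counter screen multiplexed with the CRE-bla antagonist read: HEK293T cells in DMEM with dialyzed FBS and 25 mM HEPES were treated 3 hrs under 0.25 uM final NKH477, then viability measured by CellTiter-Glo luminescence.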
(qHTS replaces the single test concentration by a dilution series.)

Test [2] is described as follows: cAMP Responsive Elements (CRE) small molecule agonists, cell-based qHTS assay: qHTS cell viability counter screen (AID 2060914). Further: nearly all actives have a fitted effect of over 50% in size. Conditions: CRE-bla HEK293T viability, CellTiter-Glo luminescence, 5 h; series mostly up to 92.4 µM. Put shortly: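 HEK 293T CRE-bla; DMEM + 10% dialyzed FBS, 25 mM HEPES; 18 h pre-incubation; compound 3 h, 37 °C/5% CO2; CellTiter-Glo added after reporter read; luminescence after 30 min RT.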

As for `CCCCSP(=O)(SCCCC)SCCCC`, the Potency result in test [1] and in test [2] was “inactive” each time.

As for `CN(N=O)C(N)=O`, the Potency entry in test [1] and in test [2] was “inactive” in each case.

For `CNC(=S)S`, the Potency entry in test [1] and in test [2] was “inactive” each time.

As for `O=C1OC(CCN2CCCCC2)OC1(c1ccccc1)c1ccccc1` (stereo not given), the Potency entry in test [1] and in test [2] was “inactive” each time.

For the molecule `C#CCN(C)[C@H](C)Cc1ccccc1`, the Potency result in test [1] and in test [2] was “inactive” in each case.

Take `C=CC1(C)OC(=O)N(c2cc(Cl)cc(Cl)c2)C1=O` (stereo not given): the Potency entry in test [1] and in test [2] was “inactive” each time.

As to `N#CCc1ccccc1`, the Potency result in test [1] and in test [2] was “inactive” in each case.

With `O=C(Cc1ccccc1)OCCc1ccccc1`, the Potency result in test [1] and in test [2] was “inactive” throughout.

For `CCOP(=S)(S)OCC`, the Potency entry in test [1] and in test [2] was “inactive” throughout.

As to `O=C1OC(=O)C2C1C1(Cl)C(Cl)=C(Cl)C2(Cl)C1(Cl)Cl` (stereo not given), the Potency result in test [1] and in test [2] was “inactive” in each case.

For `ClCOCCl`, the Potency result in test [1] and in test [2] was “inactive” throughout.

In the case of `CCCCCCCCCC(CC)c1ccc(S(=O)(=O)O)cc1` (stereo not given), the Potency entry in test [1] and in test [2] was “inactive” throughout.

Consider `CSSC`, for which the Potency entry in test [1] and in test [2] was “inactive” throughout.

Regarding `Nc1ccc(-c2ccccc2)cc1`, the Potency result in test [1] and in test [2] was “inactive” throughout.

In the case of `CCCC[N+]1(C)CCCC1` (tested in a mixture with another compound), the Potency entry in test [1] and in test [2] was “inactive” in each case.

As to `C=C(C)CN(CC)c1c([N+](=O)[O-])cc(C(F)(F)F)cc1[N+](=O)[O-]`, the Potency entry in test [1] and in test [2] was “inactive” throughout.

As for `CCOC(=O)CCl`, the Potency entry in test [1] and in test [2] was “inactive” throughout.

Regarding `COc1ccccc1OC`, the Potency result in test [1] and in test [2] was “inactive” each time.

As to `CCNP(=S)(OC)O/C(C)=C/C(=O)OC(C)C` (stereo not given), the Potency result in test [1] and in test [2] was “inactive” each time.

Regarding `CN1C(=O)CN=C(c2ccccc2)c2cc([N+](=O)[O-])ccc21`, the Potency entry in test [1] and in test [2] was “inactive” each time.

For `CCC(Cl)[N+](=O)[O-]` (stereo not given), the Potency entry in test [1] and in test [2] was “inactive” each time.

For `CCCCCCCCC(=O)NCc1ccc(O)c(OC)c1`, the Potency result in test [1] and in test [2] was “inactive” throughout.

As to `CNC`, the Potency entry in test [1] and in test [2] was “inactive” each time.

`C[C@H]1[C@@H]2Cc3ccc(O)cc3[C@@]1(C)CCN2C`: the Potency result in test [1] and in test [2] was “inactive” in each case.

For the molecule `C=CCc1ccc(OC(=O)Cc2ccccc2)c(OC)c1`, the Potency result in test [1] and in test [2] was “inactive” each time.

For the molecule `O=[N+]([O-])c1ccc([As](=O)(O)O)cc1`, the Potency entry in test [1] and in test [2] was “inactive” each time.

As for `COc1cc(CCN)cc(OC)c1OC`, the Potency entry in test [1] and in test [2] was “inactive” each time.

With `OCCSSCCO`, the Potency result in test [1] and in test [2] was “inactive” in each case.

With `CCOC(=O)C(C)OC(=O)c1cc(Oc2ccc(C(F)(F)F)cc2Cl)ccc1[N+](=O)[O-]` (stereo not given), the Potency entry in test [1] and in test [2] was “inactive” each time.

Turning to `CN(C)c1ccccc1`, the Potency entry in test [1] and in test [2] was “inactive” throughout.

`CCOP(=S)(OCC)Oc1ccc(S(C)=O)cc1` (stereo not given): the Potency result in test [1] and in test [2] was “inactive” in each case.

Take `ClCc1ccccc1`: the Potency result in test [1] and in test [2] was “inactive” in each case.

With `CCN`, the Potency entry in test [1] and in test [2] was “inactive” in each case.

For the molecule `CCC[N+](CCC)(CCC)CCC`, the Potency result in test [1] and in test [2] was “inactive” each time.

With `c1ccc(OP(Oc2ccccc2)Oc2ccccc2)cc1`, the Potency entry in test [1] and in test [2] was “inactive” each time.

In the case of `NN=C(N)N`, the Potency entry in test [1] and in test [2] was “inactive” in each case.

For `Clc1ccc(C(Cl)(Cl)Cl)cc1Cl`, the Potency entry in test [1] and in test [2] was “inactive” throughout.

As to `NC(=O)OCCCc1ccccc1`, the Potency entry in test [1] and in test [2] was “inactive” throughout.

On to `N=C(N)[Se]`, for which the Potency result in test [1] and in test [2] was “inactive” in each case.

Turning to `CCOP(=S)(OCC)SCCl`, the Potency entry in test [1] and in test [2] was “inactive” each time.

Consider `COP(=O)(OC)OC=C(Cl)Cl`, for which the Potency entry in test [1] and in test [2] was “inactive” in each case.

Regarding `Clc1ccc(C(OCCN2CCCCC2)c2ccccc2)cc1` (stereo not given), the Potency entry in test [1] and in test [2] was “inactive” throughout.

Consider `CC1(C)Cc2cccc(O)c2O1`, for which the Potency entry in test [1] and in test [2] was “inactive” each time.

As for `CC#Cc1cc(C)nc(Nc2ccccc2)n1`, the Potency result in test [1] and in test [2] was “inactive” throughout.

Consider `Cn1c(CCCC(=O)O)nc2cc(N(CCCl)CCCl)ccc21`, for which the Potency result in test [1] and in test [2] was “inactive” in each case.

Consider `S=C(SSC(=S)N1CCCCC1)N1CCCCC1`, for which the Potency entry in test [1] and in test [2] was “inactive” in each case.

As for `CN1C(=O)CCS(=O)(=O)C1c1ccc(Cl)cc1` (stereo not given), the Potency entry in test [1] and in test [2] was “inactive” in each case.

On to `O=C(O)CCl`, for which the Potency result in test [1] and in test [2] was “inactive” throughout.

Take `COC1CC(=C(c2cccs2)c2cccs2)C[N+](C)(C)C1` (stereo not given): the Potency entry in test [1] and in test [2] was “inactive” throughout.

On to `CCOC(=O)C1OC1(C)c1ccccc1` (stereo not given), for which the Potency result in test [1] and in test [2] was “inactive” each time.

Regarding `CC1=C2C[C@H]3[C@@H](CC=C4C[C@@H](O)CC[C@@]43C)[C@@H]2CC[C@]12O[C@@H]1C[C@H](C)CN[C@H]1[C@H]2C`, the Potency entry in test [1] and in test [2] was “inactive” in each case.

On to `O=C1NCN(c2ccccc2)C12CCN(CCCOc1ccc(F)cc1)CC2`, for which the Potency entry in test [1] and in test [2] was “inactive” throughout.

Consider `COc1cc(-c2ccc(N)c(OC)c2)ccc1N`, for which the Potency entry in test [1] and in test [2] was “inactive” in each case.

Take `CCN(C(C)=O)c1cccc(-c2ccnc3c(C#N)cnn23)c1`: the Potency entry in test [1] and in test [2] was “inactive” in each case.

In the case of `CCOCn1c(-c2ccc(Cl)cc2)c(C#N)c(Br)c1C(F)(F)F`, the Potency entry in test [1] and in test [2] was “inactive” in each case.

Take `N[C@@H](Cc1ccc(N(CCCl)CCCl)cc1)C(=O)O`: the Potency result in test [1] and in test [2] was “inactive” each time.

As for `CCCCN=C=O`, the Potency entry in test [1] and in test [2] was “inactive” throughout.

Turning to `CC(C)N(CCC(C(N)=O)(c1ccccc1)c1ccccn1)C(C)C` (stereo not given), the Potency entry in test [1] and in test [2] was “inactive” throughout.

In the case of `Cc1ccccc1CCl`, the Potency result in test [1] and in test [2] was “inactive” each time.

`C/C(=N\NC(=O)Nc1cc(F)cc(F)c1)c1ncccc1C(=O)O`: the Potency entry in test [1] and in test [2] was “inactive” throughout.
